Among all 310,000 compounds or so, about 17,000 (5.5%) were called active. Inconclusive results (about 11%) are left out. What follows is part of a selection rich in actives, with near analogues and random picks from the rest. A number with no mark means an inactive call. The call rests on the fitted dose curve; in most records, active means well fitted inhibition curve with a large enough effect; inconclusive means small, poorly fitted or top-dose-only effect, or effect the other way; inactive means no such curve, though single readings can be large or run the other way.
These compounds were tested against Nuclear receptor ROR-gamma (Mus musculus) (UniProt P51450) (assay: qHTS for inhibitors of ROR gamma transcriptional activity). Details: Drosophila S2 Gal4-RORgamma UAS-luciferase reporter, 20 h; series mostly up to 53.6 µM; activity change, negative = inhibition: at the top concentration.
Chain of Nuclear receptor ROR-gamma (Mus musculus) (P51450 whole entry, looked up, the tested form may be a part): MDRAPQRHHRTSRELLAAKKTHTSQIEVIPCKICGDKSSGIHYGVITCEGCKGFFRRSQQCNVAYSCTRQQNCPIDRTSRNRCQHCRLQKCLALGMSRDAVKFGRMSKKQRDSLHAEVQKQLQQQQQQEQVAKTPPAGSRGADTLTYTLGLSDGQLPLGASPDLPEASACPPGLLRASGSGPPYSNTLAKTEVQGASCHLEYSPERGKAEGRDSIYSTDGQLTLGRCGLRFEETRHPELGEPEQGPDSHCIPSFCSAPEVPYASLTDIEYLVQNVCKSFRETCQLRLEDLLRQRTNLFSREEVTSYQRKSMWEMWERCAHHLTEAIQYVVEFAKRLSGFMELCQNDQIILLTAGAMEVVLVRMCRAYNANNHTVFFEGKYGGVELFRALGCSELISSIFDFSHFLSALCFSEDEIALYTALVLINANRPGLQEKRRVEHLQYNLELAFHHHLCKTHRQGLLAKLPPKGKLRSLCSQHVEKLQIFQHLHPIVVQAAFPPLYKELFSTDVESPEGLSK
Excerpt: NIH Molecular Libraries Probe Production Network [MLPCN] NIH Chemical Genomics Center [NCGC] MLPCN Grant: R03 DA026211-01 Assay Provider: Dan Littman, New York University Assay Overview: The retinoic acid-related orphan receptor (ROR) gamma is a transcription factor that has a central role in the differentiation of Th17 cells, a subset of T helper cells that secrete the inflammatory cytokines IL-17, IL-17F, and IL-22. Th17 cells have been implicated in graft versus host disease, autoimmune disease and asthma. ROR gamma is induced in naive T helper cells in the presence of TGF-beta combined with IL-6, IL-21, or IL-23, and thereafter directs the expression of the Th17 lineage cytokines. To study the mechanism of action of ROR gamma, an insect cell-based assay was screened. This Drosophila Schneider cell line was stably transfected with two vectors: a gene expressing a fusion of the Gal4 DNA binding domain and ROR gamma transactivation domain under the control of the metallothionine promoter and a Photinus luciferase reporter regulated by the Gal4 binding site enhancer, UAS. […] Small molecule inhibitors of ROR gamma activity are detected by a decrease in luciferase reporter activity.
Assay Protocol Summary: For screening, 600 cells in 4 uL/well were dispensed into white solid 1536-well plates (Grenier) using a solenoid-based dispenser. Following transfer of 23 nL compound or DMSO vehicle by a pin tool, the plates were incubated 1 hr at ambient temperature, and 1 uL/well copper sulfate (700 uM final concentration) was added. The plates were centrifuged 15 s at 1000 RPM and incubated 20 hr at ambient temperature. After addition of 1.5 uL Photinus luciferase detection reagent, the plates were incubated 10 min at ambient temperature and then read by an ViewLux (Perkin Elmer) to detect luminescence. Keywords: NIH Roadmap, MLPCN, MLI, MLSMR, qHTS, NCGC, qHTS, nuclear hormone receptor, retinoic acid-related orphan receptor, ROR gamma
Further: nearly all actives have a fitted effect of over 60% in size.
On the % scale 0 is the no-effect control and ±100 the full control effect; potency means the concentration at half of the fitted maximal effect.

| Structure (SMILES) | activity change, negative = inhibition [%] | Potency |
| --- | --- | --- |
| COCCn1c(N)c(NCc2ccccc2)c(=O)[nH]c1=O | -16 |  |
| COc1ccc(-n2c(=S)[nH]c3sc4c(c3c2=O)CCc2ccccc2-4)cc1 |  | 0.447 µM (active) |
| O=C(O)COc1ccc(/C=N/O)cc1Br | -9.27 |  |
| CC(=O)c1ccc2c(ccc3ccccc32)c1 | -30.5 |  |
| Oc1ccccc1-c1cc(-c2ccc(Cl)cc2)n[nH]1 |  | 7.08 µM (active) |
| O=C(CN1CCN(C(=O)C2CCCO2)CC1)Nc1c(Cl)cccc1Cl (stereo not drawn) | 6 |  |
| Cc1ccc(SCC(=O)Nc2ncc(C)s2)cc1 | -25.9 |  |
| CC1(C)C2CCC1(CS(=O)(=O)NCCc1c[nH]c3ccccc13)C(=O)C2 (stereo not drawn) | 32.8 |  |
| CCN(CC)S(=O)(=O)c1ccc(NC(=O)c2cnc(C)cn2)cc1 | 3.56 |  |
| COc1ccc(NC(=O)C2CCN(S(=O)(=O)c3ccc4[nH]c(=O)oc4c3)CC2)c(OC)c1 | -10.7 |  |
| O=C(COC(=O)Cc1ccc(F)cc1)Nc1cc(S(=O)(=O)N2CCOCC2)ccc1N1CCCC1 | 33.6 |  |
| Cc1c(CN2CCC(n3nccc3NC(=O)CCc3ccccc3)CC2)cnn1C | -18.5 |  |
| Cc1ccc(Nc2nc(N3CCOCC3)nc(N3CCOCC3)n2)cc1Cl | 3.19 |  |
| O=C(NCc1ccncc1)NC12CC3CC(CC(C3)C1)C2 | -4.04 |  |
| CC(CC(=O)N1CCN(c2ccccc2)CC1)S(=O)(=O)c1ccc2c(c1)NC(=O)CS2 (stereo not drawn) | 26.3 |  |
| Cc1ccc(S(=O)(=O)Nc2nc(C)cc(N/N=C/c3ccc(O)cc3)n2)cc1 | -15 |  |
| COc1cc(/C=N/NC(=O)c2ccccc2)ccc1OS(=O)(=O)c1ccccc1 | -13.4 |  |
| CC1CCCCC1NC(=O)/C(C#N)=C/C=C/c1ccccc1[N+](=O)[O-] (stereo not drawn) |  | 8.91 µM (active) |
| COc1ccc2c(C)c(CCC(=O)NC3CC3)c(=O)oc2c1C | 7.24 |  |
| CCCCOc1ccc(-c2nnc(-c3ccco3)o2)cc1 | -32.9 |  |
| Cc1ccccc1C(=O)Nc1ccc(N2CCCCCC2)cc1 | 14.4 |  |
| C=CCc1c(C)nc2cc(-c3ccccc3)[nH]n2c1=O | -22.1 |  |
| CCOc1cc(NC(=S)NCc2ccco2)c(OCC)cc1NC(=O)c1ccco1 |  | 1.12 µM (active) |

| Structure (SMILES) | activity change, negative = inhibition [%] | Potency |
| --- | --- | --- |
| CC(=O)N1c2ccc(S(=O)(=O)N3CCCC(C(=O)Nc4ccc(C)cc4C)C3)cc2CC1C (stereo not drawn) | 39.3 |  |
| O=C(Nc1ccc2nccnc2c1)c1ccco1 | 43 |  |
| Nc1nonc1-n1nnc(C(=O)N/N=C/C2CCCCC2)c1-c1ccccc1 | -30.9 |  |
| COc1cc(OC)cc(C(=O)NCCSCc2ccc(Cl)cc2)c1 | 18.3 |  |
| CCOC(=O)N1CCN(Cc2nnc(-c3ccccc3Cl)o2)CC1 | 13.1 |  |
| Cc1ccccc1N1CCN(CC(=O)NCc2ccc(Cl)cc2)CC1 | 27.3 |  |
| Cc1cc(OCC(=O)NCC(O)c2ccccc2)c2c(C)c(C)c(=O)oc2c1 (stereo not drawn) | 29.2 |  |
| CCc1c(C)c2ccc(OC3CCCCC3=O)cc2oc1=O (stereo not drawn) | 9.01 |  |
| COc1cccc(S(=O)(=O)NCc2ccc(C(=O)NCc3ccccn3)cc2)c1 | -42.1 |  |
| COC(=O)C1=CN(Cc2ccc(OC)cc2)C=C(C(=O)OC)C1c1ccc(O)c(OC)c1 | 2 |  |
| O=C(NCc1ccco1)/C(=C\c1cccc([N+](=O)[O-])c1)NC(=O)c1ccco1 | 0.141 |  |
| O=C(c1cccc(C(=O)N2CCN(c3ccc(F)cc3)CC2)c1)N1CCN(c2ccc(F)cc2)CC1 | 4.17 |  |
| CCN(CC)CCn1c(/N=C/c2cc(Br)ccc2O)nc2ccccc21 |  | 3.98 µM (active) |
| O=C(NC(=S)N1CCc2ccccc21)c1ccco1 |  | 1.41 µM (active) |
| CCN(CC)CCn1c(=S)[nH]c2ncccc2c1=O | 15.3 |  |
| COc1ccc(-c2csc(NC(=O)CCCc3cccs3)n2)cc1 | 22.6 |  |
| O=C(O)Cc1ccc(NC(=O)c2cccs2)cc1 | -37 |  |
| CCOc1ccc(C(=O)NC(=S)Nc2ccc(N3CCOCC3)c(Cl)c2)cc1[N+](=O)[O-] |  | 3.16 µM (active) |
| CC(=O)Cc1nsc(NC(=O)c2csc3c2CCCC3)n1 | 25 |  |
| CCCc1nnc(NC(=O)c2cc(OC)cc(OC)c2)s1 |  | 11.2 µM (active) |
| O=C(C[C@H]1C(=O)N(c2ccc(F)c(F)c2)C[C@@H]1Cc1ccccc1)Nc1ccccc1 | 44.7 |  |
| Cc1ccccc1C(CC(=O)c1cccs1)C(C#N)C#N (stereo not drawn) |  | 1.58 µM (active) |
| CN(C)CCCn1c(SCc2ccc(Cl)cc2)nnc1-c1ccncc1 | 9.2 |  |

| Structure (SMILES) | activity change, negative = inhibition [%] | Potency |
| --- | --- | --- |
| C=CCc1ccccc1OCC(=O)N/N=C/c1ccccc1OCC | 0.433 |  |
| Cc1ccc(C2C3=C(Nc4[nH]n(-c5ccccc5)c(=O)c42)c2ccccc2C3=O)cc1 (stereo not drawn) | -1.07 |  |
| Cc1ccc(/C=C2\SC(=S)N(CCC(=O)Nc3ccc(O)cc3)C2=O)cc1 | -15.4 |  |
| Cc1ccc(CN(C)Cc2cc(=O)oc3cc(C)c(Cl)cc23)cc1 | -12.8 |  |
| CCc1ccc(NC(=O)Cn2nc(C)c([N+](=O)[O-])c2C)cc1 | 22.5 |  |
| C/C(=N\NC(=S)NC1CCCCC1)c1ccc(C)o1 |  | 0.631 µM (active) |
| C/C(=N\NC(=O)c1ccoc1C)c1ccccc1O |  | 0.158 µM (active) |
| O=C(c1cccc(F)c1)N1CCC(O)(c2cccnc2)CC1 | 13.9 |  |
| c1ccc(CCN2CN=C(Nc3nc4ccccc4o3)NC2)cc1 | 0 |  |
| COCCCNC(=O)C1CC(=O)N(CCc2ccc(F)cc2)C1 (stereo not drawn) | -0.388 |  |
| CC(C)NC(=O)CCCn1c(=S)[nH]c2cc3c(cc2c1=O)OCO3 | -17.2 |  |
| Cc1ccc(C(=O)NC(=S)NCc2cccnc2)cc1 | -1.51 |  |
| C/C(=N\NC(=O)c1ccc(C)cc1)C1C(=O)c2ccccc2C1=O |  | 0.891 µM (active) |
| O=C1N=C(N2CCCC2)S/C1=C\c1cccc(Br)c1 | 26.8 |  |
| Cc1noc(C)c1COC(=O)COc1ccc(-c2ccccc2)cc1 | -18.9 |  |
| O=C(NCCCn1ccnc1)Nc1ccc(Cl)cc1Cl | 1.19 |  |
| CCN(CC)c1ccc(/C=N/Nc2nc(C)cc(=O)[nH]2)cc1 | -32.5 |  |
| CCOCCCN(C)C1CCN(C(=O)c2oc3ccccc3c2NC(=O)Cc2cccc([N+](=O)[O-])c2)CC1 | -6.41 |  |
| COc1ccccc1-c1nc(N2CCN(C)CC2)c2ccccc2n1 | -14.4 |  |
| O=C(Nc1nnc(-c2ccccc2)o1)c1cc(-c2cccs2)nc2ccccc12 |  | 4.47 µM (active) |
| COc1cccc(N(CC(=O)NC2CCCCCC2)S(=O)(=O)c2ccccc2)c1 | -18.8 |  |
| CCOc1ccc(N2CC(C(=O)NCc3ccccn3)CC2=O)cc1 (stereo not drawn) | -0.568 |  |
